HTT cytoprotect: protects HTT-Q103 PC12 cells, measured by ATP. PC12 HTT-Q103 induced, cytoprotection, ATP luminescence, 40 h. Potency, µM (doses to about 56.4 µM), actives largely listed as activators. hit rate 0.14% among 230,000; further: nearly all actives have a fitted effect of over 45% in size
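Cells were plated at 1500 per well in phenol red-free DMEM with 5% equine and 5% calf serum. Tebufenozide (100 nM final) and compounds were added, then ATPlite reagent, and luminescence was read.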
HTT aggregate: inhibitors of mutant huntingtin aggregate formation in PC12 cells. PC12 HttQ103-GFP aggregates, Acumen cytometry, 40 h. Potency, µM (series often up to 46.1 µM), most hits filed as inhibitors. hit rate 1.1% among 220,000; further: nearly all actives have a fitted effect of over 60% in size
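Read-out: GFP aggregate count by laser scanning cytometer (488 nm excitation, 500-530 nm emission, 1–25 µm objects >6 SD above background). Cells: PC12, inducible HTTex1-Q103-GFP, 100 nM tebufenozide; compounds titrated.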
L3MBTL1 block: L3MBTL1 (human) inhibition; Potency, µM (top dose mostly 57.1 µM), hits mostly inhibitors; Q9Y468; hit rate 0.66% among 230,000; AlphaScreen L3MBTL1–H3K9me1 peptide binding; further: nearly all actives have a fitted effect of over 60% in size
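AlphaScreen proximity signal between nickel-chelate acceptor and streptavidin donor beads (final 10 ug/mL) reports binding of 50 nM L3MBTL1 to 75 nM biotin-H3 K9me1 peptide; complex incubated with compounds 30 min at room temperature; cefsulodin titration as control.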
JMJD2E inh: JMJD2E (human) inhibition. JMJD2E catalytic domain, FDH-coupled NADH fluorescence (FDH is formaldehyde dehydrogenase). Potency, µM (highest dose often 57.1 µM), most hits filed as inhibitors. hit rate 1.6% among 230,000. AID 2147; active means well fitted inhibition curve with a large enough effect, not every such curve was filed as active; inconclusive means small, poorly fitted or top-dose-only effect, or another doubt; inactive means no such curve, though single readings can be large or run the other way; further: nearly all actives have a fitted effect of over 50% in size
Target sequence (B2RXH2 1-337 limits assumed): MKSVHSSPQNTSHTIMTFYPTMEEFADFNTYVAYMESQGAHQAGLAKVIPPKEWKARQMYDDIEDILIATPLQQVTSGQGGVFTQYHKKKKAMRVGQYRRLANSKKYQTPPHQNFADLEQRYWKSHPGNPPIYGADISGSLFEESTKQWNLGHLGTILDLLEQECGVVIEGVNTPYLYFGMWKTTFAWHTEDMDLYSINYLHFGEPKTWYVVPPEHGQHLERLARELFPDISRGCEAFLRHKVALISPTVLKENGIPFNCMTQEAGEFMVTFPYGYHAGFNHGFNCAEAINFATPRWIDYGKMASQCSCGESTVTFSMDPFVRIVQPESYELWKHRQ
Hits are given with their value; ! = not active in a repeat; [ ] = remark or other dose. A selection: hits, their analogues and other compounds. The true share with any hit is near 1.8%. Unless noted, the call rests on the fitted dose curve; in most records, active means well fitted curve in the direction sought with a large enough effect; inconclusive means small, poorly fitted or top-dose-only effect, or another doubt; inactive means no such curve, though single readings can be large; an effect the other way counts as inactive or inconclusive.

Screening CCn1nc(-c2ccccc2)nc2c(=O)n(C)c(=O)nc1-2 returned HTT cytoprotect inactive[10 µM], HTT aggregate 8.9µM, L3MBTL1 block 0.71µM and JMJD2E inh 28µM.
Screening O=C(N/N=C/c1c(O)n(Cc2ccccc2)c(=O)[nH]c1=O)c1ccncc1 returned HTT cytoprotect inactive[10 µM], HTT aggregate inactive[9.22 µM] and JMJD2E inh 20µM.
Screening COc1cc2c(cc1OC)[C@]13CC[N@+]4(C)CC5=CCO[C@H]6CC(=O)N2[C@@H]1[C@@H]6[C@@H]5C[C@]34O returned HTT cytoprotect inactive[10 µM].
For COc1cc2c(cc1OC)[C@]13CCN4CC5=CCO[C@@H]6CC(=O)N2[C@@H]1[C@H]6[C@@H]5C[C@H]43 the results were HTT cytoprotect inactive.
For ClCCCCl the results were HTT cytoprotect inactive.
Screening CC1(C)C(=O)C=C[C@@]2(C)C1CC(O)[C@]1(C)C2CC[C@@]2(C)C(c3ccoc3)OC(=O)C3O[C@]312 (some centres not stated) returned HTT cytoprotect 0.794µM and JMJD2E inh inactive.
For COc1ccc(-[n+]2c(-c3ccccc3)cc(-c3ccc(C)cc3)cc2-c2ccccc2)cc1 the results were L3MBTL1 block inactive.
O=C1C=CC(=O)C(Cl)=C1 was read as HTT cytoprotect inactive.
For Cn1c(O)c(/C=N/NC(=O)c2ccncc2)c(=O)[nH]c1=S the results were HTT cytoprotect inactive[10 µM], HTT aggregate inactive[9.22 µM], L3MBTL1 block inactive and JMJD2E inh inconclusive.
`CCCCN1C(=O)NC(=O)/C(=C/c2cnc(SC)nc2)C1=O` gave HTT cytoprotect inactive, HTT aggregate inactive, L3MBTL1 block inactive and JMJD2E inh 25.1µM.
CCOC(=O)C1CCN(/C=C2/C(=O)NC(=O)N(Cc3ccco3)C2=O)CC1 was read as HTT cytoprotect inactive, HTT aggregate inactive, L3MBTL1 block 14.1µM and JMJD2E inh inactive.
Screening CSc1ccc2c(c1)c(CCN)c(C)n2Cc1ccccc1Cl returned HTT cytoprotect inactive[10 µM].
O[N+]1=CC=CCC1=S.On1ccccc1=S.[Zn] was read as HTT cytoprotect inactive and JMJD2E inh 2.5µM.
`Clc1ccc(C(c2ccc(Cl)cc2)C(Cl)Cl)cc1` gave HTT cytoprotect inactive.
`Cc1cc(OCC(=O)O)c2c3c(c(=O)oc2c1)CCCC3` gave HTT cytoprotect inactive, HTT aggregate inactive, L3MBTL1 block inactive and JMJD2E inh inconclusive.
CC1(C)C[C@H]2C=C(C=O)[C@]3(C=O)C[C@]3(C)[C@H]2C1 was read as HTT aggregate 8.9µM, L3MBTL1 block inactive and JMJD2E inh inactive.
CN[C@@H](C)[C@H](O)c1ccccc1 was read as JMJD2E inh 3.55µM.
`CN[C@H]1[C@H](C)O[C@@H](O[C@@H]2C/C=C(/C)C/C(C)=C\C=C/CC[C@@H](C)CNC(=O)/C=C\C=C/[C@H]2C)C[C@@H]1O` gave HTT cytoprotect inactive[10 µM].
For Nc1c(C(=O)NCc2ccco2)c2nc3ccccc3nc2n1CCN1CCCCC1 the results were HTT cytoprotect inactive, HTT aggregate 3.2µM, L3MBTL1 block inactive and JMJD2E inh inconclusive.
Screening CCCCC(=O)N/N=C/c1c(O)n(CCc2ccccc2)c(=O)[nH]c1=O returned HTT cytoprotect inactive[10 µM], HTT aggregate inactive[9.22 µM], L3MBTL1 block inactive and JMJD2E inh inconclusive.
Screening C[C@H]1CCC/C=C/C2C[C@H](O)CC2[C@H](O)/C=C/C(=O)O1 (some centres not stated) returned HTT aggregate 2.82µM, L3MBTL1 block inactive and JMJD2E inh inactive.
For CC(=O)Oc1ccc(Cl)c2cccnc12 the results were JMJD2E inh 17.8µM.
For COc1ccccc1CCNCc1ccc(OC)c(OC)c1OC the results were L3MBTL1 block inactive and JMJD2E inh 5.62µM.
`CC[C@@H]1C(=O)OC[C@@H]1Cc1cncn1C` gave HTT aggregate inactive, L3MBTL1 block inactive and JMJD2E inh 25.1µM!.
For C[C@]12CC[C@@H]3c4ccc(O)cc4CC[C@H]3[C@@H]1C[C@@H](O)[C@@H]2O[C@@H]1O[C@H](C(=O)O)[C@@H](O)[C@H](O)[C@H]1O the results were HTT aggregate inactive, L3MBTL1 block inactive and JMJD2E inh 22µM.
Screening CCCCCCC(=O)N/N=C/c1c(O)n(CCCC)c(=S)[nH]c1=O returned HTT cytoprotect inactive[10 µM], HTT aggregate inactive[9.22 µM], L3MBTL1 block inactive and JMJD2E inh 18µM.
`CO[C@@H](C)[C@](O)(C(=O)OC1=CCN2CC[C@H](O)[C@H]12)C(C)C` gave HTT cytoprotect inactive.
Cc1cccc(N2C(=O)NC(=O)/C(=C/c3ccc([N+](=O)[O-])o3)C2=O)c1 was read as HTT cytoprotect inactive[10 µM], HTT aggregate inconclusive, L3MBTL1 block 6.31µM and JMJD2E inh inactive.
`CCC(N)C(O)c1ccc(O)c(O)c1` (configuration not stated) gave HTT cytoprotect inactive and JMJD2E inh 14µM.
CN1CCN2c3ccc(N)cc3CC3(C(=O)NC(=O)NC3=O)C2C1 (configuration not stated) was read as HTT cytoprotect inactive[10 µM], HTT aggregate inactive[9.22 µM] and JMJD2E inh 4µM.
COc1ccccc1N1CCN(Cc2cc(C)c(C)cc2O)CC1 was read as HTT cytoprotect inconclusive, HTT aggregate inactive and JMJD2E inh inactive.
Screening CCN1C(=O)/C(=C\c2ccc([N+](=O)[O-])s2)C(=O)NC1=S returned HTT cytoprotect inactive, HTT aggregate inactive and JMJD2E inh 2.5µM.
Cc1cc(/C=C2\C(=O)NC(=O)N(Cc3ccco3)C2=O)c(C)n1-c1ccc(O)cc1 was read as HTT cytoprotect inactive[10 µM], HTT aggregate inactive[9.22 µM], L3MBTL1 block 39.8µM and JMJD2E inh inactive.
`C=CCn1c(O)c(C(CC)=NCc2ccc3c(c2)OCO3)c(=O)[nH]c1=O` gave HTT cytoprotect inactive[10 µM], HTT aggregate inactive[9.22 µM], L3MBTL1 block inactive and JMJD2E inh inactive.
`CN1C(=O)C(=Cc2ccccc2OCc2ccc(Cl)cc2)C(=O)N(C)C1=O` gave HTT cytoprotect inactive[10 µM], HTT aggregate inactive, L3MBTL1 block inactive and JMJD2E inh 20µM.
Screening C[C@@H]1O[C@H](O[C@H]2C[C@@H](O)[C@]3(CO)[C@H]4[C@H](O)C[C@]5(C)[C@@H](C6=CC(=O)OC6)CC[C@@]5(O)[C@H]4CC[C@]3(O)C2)[C@@H](O)[C@H](O)[C@H]1O returned HTT cytoprotect inactive.
COc1ccc(CCn2c(O)c(/C=N/NC(=O)c3ccncc3)c(=O)[nH]c2=O)cc1OC was read as HTT cytoprotect inactive[10 µM], HTT aggregate inactive, L3MBTL1 block inactive and JMJD2E inh 10µM.
For O=C1NC(=O)C(=Cc2coc3ccc(O)cc3c2=O)C(=O)N1 the results were HTT cytoprotect inactive[10 µM], HTT aggregate inactive[9.22 µM], L3MBTL1 block inactive and JMJD2E inh 18µM.
CC(=O)c1cccc(OCC(O)CN2CC=C(c3ccccc3)CC2)c1 (configuration not stated) was read as HTT cytoprotect inactive, HTT aggregate inactive, L3MBTL1 block inactive and JMJD2E inh 16µM.
`CN1/C(=C\C=Nc2ccccc2)C(C)(C)c2ccccc21` gave HTT cytoprotect inactive, HTT aggregate inactive, L3MBTL1 block inactive and JMJD2E inh inconclusive.
For CCN1C[C@@]2(COC(=O)c3ccccc3N3C(=O)C[C@H](C)C3=O)CC[C@H](OC)[C@@]34[C@@H]5CC6[C@@H](OC)C[C@@](O)([C@H]5[C@H]6OC)C(O)([C@@H]13)[C@@H](OC)[C@H]24 the results were HTT cytoprotect inactive.
